The nature of experiment [1]: NCATS anti-infectives library activity on HEK293 viability as a counter-qHTS vs the C. elegans viability qHTS (AID 1745854).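 Also: HEK293 cells exposed to compounds for 24 hr before the viability read.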 Also: potency is read from the fitted curve at half-maximal effect. The method in brief: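 HEK293 cells (1,500/well) exposed 24 hr at 37C to 1:5 titrations, up to 41.7 uM final; counter-screen to a C. elegans viability qHTS. Viability by CellTiter-Glo luminescence after 10 min at room temperature; digitonin as control.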
Background: In qHTS, concentration-response curves come from the screen itself.

Experiment [2] has as its target Estrogen receptor (Homo sapiens) (UniProt P03372). Briefly: qHTS assay for small molecule agonists of estrogen receptor alpha signaling (AID 588514; calls by dose curve; also: nearly all actives have a fitted effect of over 70% in size). The method, boiled down: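 ER-alpha-UAS-bla GripTite HEK293 cells, 5000/well in 2% charcoal/dextran-stripped FBS medium, treated with compound titrations 18 h at 37 C. CCF4 beta-lactamase read by fluorescence after 2 h RT; normalised to 20 nM 17-beta-estradiol (100%) and DMSO (0%), Hill fit for EC50 and efficacy.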

The target in experiment [3] is Glucocorticoid receptor (Homo sapiens) (UniProt P04150). Briefly: qHTS assay for small molecule agonists of glucocorticoid receptor signaling (AID 588532; active = well fitted curve in the direction sought with a large enough effect in the signal ratio, with a control signal flat; the % refers to the signal ratio). Conditions: HeLa MMTV-bla, beta-lactamase ratio, agonist, 18 h; stronger effect = higher value; percent of dexamethasone control, DMSO zero. The method in brief:
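Agonist-mode qHTS: GRE-driven beta-lactamase in HeLa cells exposed 18 h to titrated compounds (up to 92 uM), then CCF4 ratio read after 2 h at RT; Hill-fitted EC50, efficacy relative to 0.1 uM dexamethasone.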

Experiment [4] deals with Vitamin D3 receptor (Homo sapiens) (UniProt P11473). Briefly: qHTS assay for small molecule antagonists of vitamin D receptor signaling (AID 588541; calls by dose curve;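 also: receptor activated by calcitriol during compound treatment; series mostly up to about 77 µM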). The method in brief:
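Antagonist-mode beta-lactamase reporter assay: HEK293T VDR-UAS-bla cells were exposed to titrated compound alongside 1-alpha,25-dihydroxyvitamin D3 at 3 nM final for 16 h. Values were normalized to the 50 nM agonist control and DMSO basal, with IC50 and efficacy from Hill equation fits.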

Experiment [5] shares this target. Briefly: qHTS assay for small molecule agonists of vitamin D receptor signaling (AID 588543; calls by dose curve). The method, boiled down: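 Measured: β-lactamase reporter activity (CCF4, 405 nm excitation, 460/530 nm emission) in HEK293T VDR-UAS-bla cells after 16 h compound exposure at 37 °C. Normalization against 50 nM 1α,25-dihydroxyvitamin D3 and DMSO; Hill-fit EC50.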
The nature of experiment [6]: qHTS assay for small molecule agonists of retinoid X receptor alpha signaling (AID 588544; calls by dose curve). The following applies: HEK293T RXRa-UAS-bla, beta-lactamase reporter, 18 h; 530 nm emission.
For experiment [7], the target named is Retinoic acid receptor RXR-alpha (Homo sapiens) (UniProt P19793). The description is as above.
Sequence of Retinoic acid receptor RXR-alpha (Homo sapiens) (P19793 whole entry, looked up): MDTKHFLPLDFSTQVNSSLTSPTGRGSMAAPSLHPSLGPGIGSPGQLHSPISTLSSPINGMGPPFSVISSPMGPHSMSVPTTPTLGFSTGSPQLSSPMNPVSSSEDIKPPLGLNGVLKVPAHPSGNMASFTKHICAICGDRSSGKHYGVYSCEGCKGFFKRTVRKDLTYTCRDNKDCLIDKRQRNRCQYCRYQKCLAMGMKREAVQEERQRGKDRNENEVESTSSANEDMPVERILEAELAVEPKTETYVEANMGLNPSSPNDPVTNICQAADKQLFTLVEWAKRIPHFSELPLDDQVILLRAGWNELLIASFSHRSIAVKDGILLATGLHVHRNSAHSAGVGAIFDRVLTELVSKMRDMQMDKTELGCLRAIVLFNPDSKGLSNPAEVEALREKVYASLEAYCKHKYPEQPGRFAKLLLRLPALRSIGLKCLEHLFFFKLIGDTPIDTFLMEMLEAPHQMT
Experiment [8] in a line: qHTS assay for small molecule antagonists of retinoid X receptor alpha signaling (AID 588546; active = well fitted inhibition curve with a large enough effect in the signal ratio, with a control signal flat, not every such curve was filed as active; the % refers to the signal ratio;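 also: cells stimulated with 9-cis-retinoic acid as agonist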). Conditions: HEK293T RXRa-UAS-bla, beta-lactamase ratio, antagonist mode; measured here: W530 green channel, cytotoxicity proxy. The method, boiled down: (§1)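 Beta-lactamase reporter inhibition, read as CCF4 fluorescence ratio (ex 405, em 460/530 nm) after 2 h at RT. HEK293T UAS-bla cells, 2500/well, were stimulated with 9-cis-RA at 500 or 100 nM final alongside test compound for 18 h at 37 C.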

Experiment [9] has as its target Retinoic acid receptor RXR-alpha (Homo sapiens) (UniProt P19793). The description is as above. The following applies: HEK293T RXRa-UAS-bla, beta-lactamase ratio, antagonist mode. The method in brief:
as §1

Experiment [10] is described as follows: qHTS assay for small molecule activators of the p53 signaling pathway (AID 651743; active = well fitted activation curve with a large enough effect in the signal ratio, not every such curve was filed as active; the % refers to the signal ratio; also: series mostly up to about 92 µM). Conditions: HCT-116 p53RE-bla, beta-lactamase FRET ratio, 16 h; activation: stronger effect = higher value. The method in brief:
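Read-out is fluorescence intensity from the LiveBLAzer B/G FRET substrate, added for 2 hours at room temperature after HCT-116 p53RE-bla cells had been incubated with compounds for 16 hours at 37 C.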

Experiment [11] in a line: qHTS assay for environmental chemicals that activate the Aryl hydrocarbon Receptor (AhR) signaling pathway (AID 651777). Also: nearly all actives have a fitted effect of over 15% in size. Conditions: 1A2-DRE human hepatoma cells, luciferase, 24 h; activation: stronger effect = higher value. The method, boiled down: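 Concentration–response screening used 1,200 1A2-DRE cells per well, 24 hr compound exposure (37 C, 5% CO2), and One-Glo luminescence as the AhR-driven CYP1A2 reporter signal.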

Experiment [12] is described as follows: qHTS assay for small molecule agonists of the antioxidant response element (ARE) signaling pathway measured by Nrf2-dependant transcriptional activity - cell viability counter screen (AID 720653; active = well fitted curve in the direction sought with a large enough effect in the repeat runs; an effect the other way counts as inactive or inconclusive). Conditions: ARE-bla HepG2 viability, CellTiter-Glo ATP luminescence, 16 h; max response: stronger effect = lower value. The method, boiled down:
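Cytotoxicity counter screen: intracellular ATP quantified by CellTiter-Glo luminescence in the same ARE-bla HepG2 plates, after 16 h compound exposure and a 2 h beta-lactamase substrate step.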

Experiment [13] can be described thus: qHTS assay for cell viability of the p53RE-bla HCT-116 cell line (AID 743292). Also: nearly all actives have a fitted effect of over 55% in size. The method, boiled down: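 Compound-exposed HCT-116 (p53RE-bla) cells, 4,000 per well, were kept 16 h at 37 C following a 5 h preincubation. Cell number was estimated from total ATP by CellTiter-Glo luminescence read after 30 min at room temperature.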
Experiment [14] has as its target Nuclear receptor subfamily 1 group I member 2 (Rattus norvegicus) (UniProt Q9R1A7). Briefly: qHTS assay for small molecule activators of the rat pregnane X receptor (rPXR) signaling pathway (AID 651751; call rule not given here). The following applies: rPXR reporter cells, luciferase (One-Glo), 24 h.
A short description of experiment [15]: qHTS assay for small molecule activators of the human pregnane X receptor (PXR) signaling pathway (AID 720659; call rule not given here).
Experiment [16] deals with Nuclear receptor subfamily 1 group I member 3 (Homo sapiens) (UniProt Q14994). Briefly: Primary qHTS for agonist of constitutive androstane receptor (CAR) against the NCATS DSHEA and TCM libraries (AID 1794839).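 Also: HepG2 cells expressing human CAR with a CYP2B6 reporter plus PK11195 antagonist.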 The method, boiled down:
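Concentration–response screen in HepG2-CYP2B6-hCAR cells under 0.75 µM PK11195; 24 h exposure; luminescent reporter signal with multiplexed fluorescent viability.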

Experiment [17] deals with Nuclear receptor subfamily 1 group I member 2 (Homo sapiens) (UniProt O75469). Briefly: Dual reporter qHTS for agonist of Pregnane X Receptor (hPXR) against the NCATS DSHEA and TCM libraries: Luminescence readout (AID 1920059). The method in brief:
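Luminescent PXR reporter read (ONE-Glo) after a CellTiter-Fluor viability read, following 24 h, 37C treatment of HepG2 cells stably carrying hPXR-Luc.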

Experiment [18] has as its target Phospholipid hydroperoxide glutathione peroxidase GPX4 (Homo sapiens) (UniProt P36969). Briefly: Primary qHTS Assay for Inhibitors of Recombinant Selenoprotein Glutathione Peroxidase 4 (GPX4) (AID 1845192). Also: nearly all actives have a fitted effect of over 65% in size. The method in brief:
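NADPH consumption, followed by fluorescence at 340/450 nm between 0 and 15 min, reports GPX4 activity via coupled glutathione reductase (100 nM). Enzyme 200 nM was pre-exposed to compound 30 min; 0.5 mM cumene hydroperoxide and 1 mM GSH served as substrates.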

In experiment [19] the target is Glutathione peroxidase 1 (Homo sapiens) (UniProt P07203). Briefly: Primary qHTS Assay for Inhibitors of Recombinant Selenoprotein Glutathione Peroxidase 1 (GPX1) (AID 1845191). Also: nearly all actives have a fitted effect of over 65% in size. The method, boiled down: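 10 nM GPX1 + cpd, 30 min RT; start w/ 1 mM GSH, 0.5 mM cumene hydroperoxide, 0.5 mM NADPH, 100 nM GR, 0.01% BSA; buffer 50 mM Tris-HCl pH 7.5, 2 mM EDTA, 150 mM NaCl; Fl 340/450, 0 & 15 min.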
Sequence of Glutathione peroxidase 1 (Homo sapiens) (P07203 whole entry, looked up): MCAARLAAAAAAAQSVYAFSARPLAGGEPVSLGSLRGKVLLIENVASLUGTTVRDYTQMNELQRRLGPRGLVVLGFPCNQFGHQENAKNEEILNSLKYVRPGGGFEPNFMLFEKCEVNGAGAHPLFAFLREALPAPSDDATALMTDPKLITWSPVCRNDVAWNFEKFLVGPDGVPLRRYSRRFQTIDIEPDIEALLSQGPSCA

Inconclusive results are not listed. A call without a number means that no potency is given here. Active and inactive are the calls of the source. Unless noted, calls follow the shape of the dose curve; as a rule, active = well fitted curve in the direction sought with a large enough effect; inconclusive = small, poorly fitted or top-dose-only effect, or another doubt; inactive = no such curve, though single readings can be large; an effect the other way counts as inactive or inconclusive.

Sequence of Vitamin D3 receptor (Homo sapiens) (P11473 whole entry, looked up): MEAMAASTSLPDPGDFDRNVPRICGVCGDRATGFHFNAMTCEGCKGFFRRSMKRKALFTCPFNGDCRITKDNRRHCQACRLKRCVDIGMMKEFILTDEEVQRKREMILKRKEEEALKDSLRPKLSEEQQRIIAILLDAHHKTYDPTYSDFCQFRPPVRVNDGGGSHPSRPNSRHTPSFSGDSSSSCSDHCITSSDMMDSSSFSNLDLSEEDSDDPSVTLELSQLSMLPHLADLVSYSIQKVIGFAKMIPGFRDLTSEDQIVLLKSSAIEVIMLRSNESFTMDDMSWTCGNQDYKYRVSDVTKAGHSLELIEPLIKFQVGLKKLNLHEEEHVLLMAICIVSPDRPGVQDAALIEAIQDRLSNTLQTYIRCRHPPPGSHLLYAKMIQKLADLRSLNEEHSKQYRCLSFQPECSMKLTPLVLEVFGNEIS
Sequence of Nuclear receptor subfamily 1 group I member 3 (Homo sapiens) (Q14994 whole entry, looked up): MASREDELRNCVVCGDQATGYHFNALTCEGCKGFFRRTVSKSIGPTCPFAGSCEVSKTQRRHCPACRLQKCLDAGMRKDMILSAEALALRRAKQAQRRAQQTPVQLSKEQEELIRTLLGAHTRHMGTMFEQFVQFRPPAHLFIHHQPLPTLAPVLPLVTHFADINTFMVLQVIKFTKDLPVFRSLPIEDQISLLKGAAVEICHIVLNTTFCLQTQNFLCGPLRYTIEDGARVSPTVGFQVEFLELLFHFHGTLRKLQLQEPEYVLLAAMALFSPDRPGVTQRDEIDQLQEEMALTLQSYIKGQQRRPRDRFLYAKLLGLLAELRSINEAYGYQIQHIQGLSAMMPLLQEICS
Sequence of Nuclear receptor subfamily 1 group I member 2 (Homo sapiens) (O75469 whole entry, looked up): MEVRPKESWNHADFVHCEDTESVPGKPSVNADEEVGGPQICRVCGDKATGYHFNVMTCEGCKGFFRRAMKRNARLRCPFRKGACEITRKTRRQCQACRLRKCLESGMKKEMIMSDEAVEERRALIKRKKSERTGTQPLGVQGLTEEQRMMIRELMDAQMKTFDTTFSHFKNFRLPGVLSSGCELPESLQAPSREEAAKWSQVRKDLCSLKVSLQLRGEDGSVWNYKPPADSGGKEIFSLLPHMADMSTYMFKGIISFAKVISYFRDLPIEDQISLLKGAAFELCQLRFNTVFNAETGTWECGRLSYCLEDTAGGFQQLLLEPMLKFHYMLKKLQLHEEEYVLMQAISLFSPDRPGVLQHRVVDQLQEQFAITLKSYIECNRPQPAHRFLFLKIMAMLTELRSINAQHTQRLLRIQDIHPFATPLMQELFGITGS
Sequence of Glucocorticoid receptor (Homo sapiens) (P04150 whole entry, looked up): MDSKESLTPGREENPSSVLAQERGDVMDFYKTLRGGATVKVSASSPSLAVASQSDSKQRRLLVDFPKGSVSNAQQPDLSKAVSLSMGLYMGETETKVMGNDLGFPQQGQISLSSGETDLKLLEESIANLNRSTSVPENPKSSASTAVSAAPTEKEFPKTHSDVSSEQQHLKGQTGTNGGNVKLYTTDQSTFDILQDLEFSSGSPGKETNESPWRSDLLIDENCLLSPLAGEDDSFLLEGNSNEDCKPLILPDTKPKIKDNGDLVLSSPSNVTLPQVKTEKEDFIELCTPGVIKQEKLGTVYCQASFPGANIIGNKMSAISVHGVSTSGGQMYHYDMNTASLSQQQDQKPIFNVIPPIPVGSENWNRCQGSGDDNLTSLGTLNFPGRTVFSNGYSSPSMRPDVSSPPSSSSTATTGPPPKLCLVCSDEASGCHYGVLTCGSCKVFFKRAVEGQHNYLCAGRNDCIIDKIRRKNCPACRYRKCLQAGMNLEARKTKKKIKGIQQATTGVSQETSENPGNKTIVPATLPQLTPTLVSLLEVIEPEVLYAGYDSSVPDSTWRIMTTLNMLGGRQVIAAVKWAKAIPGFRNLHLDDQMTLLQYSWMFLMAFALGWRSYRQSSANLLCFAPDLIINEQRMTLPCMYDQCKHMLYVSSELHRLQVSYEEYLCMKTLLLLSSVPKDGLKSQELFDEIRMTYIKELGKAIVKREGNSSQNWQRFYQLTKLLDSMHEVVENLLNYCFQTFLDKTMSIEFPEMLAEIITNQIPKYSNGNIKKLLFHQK
Sequence of Estrogen receptor (Homo sapiens) (P03372 whole entry, looked up): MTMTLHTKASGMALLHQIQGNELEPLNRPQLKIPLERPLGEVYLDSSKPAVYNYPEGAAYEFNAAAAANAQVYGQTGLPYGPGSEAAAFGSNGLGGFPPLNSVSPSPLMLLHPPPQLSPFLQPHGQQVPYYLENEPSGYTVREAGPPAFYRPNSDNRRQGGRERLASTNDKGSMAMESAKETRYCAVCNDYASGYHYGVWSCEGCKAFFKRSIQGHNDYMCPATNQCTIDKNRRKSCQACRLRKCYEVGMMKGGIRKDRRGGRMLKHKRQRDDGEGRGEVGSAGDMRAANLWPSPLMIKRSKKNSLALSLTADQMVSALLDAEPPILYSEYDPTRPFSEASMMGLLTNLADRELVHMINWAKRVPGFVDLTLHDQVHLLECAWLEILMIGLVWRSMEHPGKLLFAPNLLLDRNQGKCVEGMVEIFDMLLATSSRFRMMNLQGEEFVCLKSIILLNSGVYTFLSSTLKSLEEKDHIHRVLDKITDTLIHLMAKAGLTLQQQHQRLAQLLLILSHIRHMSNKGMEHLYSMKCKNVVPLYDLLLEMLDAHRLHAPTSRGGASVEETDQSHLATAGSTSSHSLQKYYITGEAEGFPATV
Sequence of Nuclear receptor subfamily 1 group I member 2 (Rattus norvegicus) (Q9R1A7 whole entry, looked up): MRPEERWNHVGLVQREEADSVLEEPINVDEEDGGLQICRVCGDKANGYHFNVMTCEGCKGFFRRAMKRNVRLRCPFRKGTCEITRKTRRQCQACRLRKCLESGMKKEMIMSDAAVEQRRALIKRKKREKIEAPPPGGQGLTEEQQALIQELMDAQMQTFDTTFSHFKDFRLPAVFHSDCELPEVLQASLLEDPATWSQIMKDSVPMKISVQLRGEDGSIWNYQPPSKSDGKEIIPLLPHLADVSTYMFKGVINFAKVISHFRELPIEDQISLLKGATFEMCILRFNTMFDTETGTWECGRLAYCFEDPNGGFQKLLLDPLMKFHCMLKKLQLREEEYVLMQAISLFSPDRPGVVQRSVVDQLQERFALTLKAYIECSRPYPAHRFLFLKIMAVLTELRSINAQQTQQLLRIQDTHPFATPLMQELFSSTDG
Sequence of Phospholipid hydroperoxide glutathione peroxidase GPX4 (Homo sapiens) (P36969 whole entry, looked up): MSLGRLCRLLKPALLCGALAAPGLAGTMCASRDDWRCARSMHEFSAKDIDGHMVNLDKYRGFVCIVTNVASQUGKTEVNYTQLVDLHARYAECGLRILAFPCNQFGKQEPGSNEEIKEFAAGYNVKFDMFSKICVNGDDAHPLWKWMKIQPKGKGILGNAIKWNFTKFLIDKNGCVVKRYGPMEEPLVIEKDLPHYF

Consider `COC(=O)N[C@H](C(=O)N1CCC[C@H]1c1ncc(-c2ccc3c(c2)O[C@@H](c2ccccc2)n2c-3cc3cc(-c4cnc([C@@H]5CCCN5C(=O)[C@@H](NC(=O)OC)C(C)C)[nH]4)ccc32)[nH]1)C(C)C`, for which, in [1], the Potency result is “inactive”.
On to `CC(C)CS(=O)(=O)c1oc(-c2ccc(F)cc2)nc1S(=O)(=O)c1ccccc1`, for which, in experiment [1], the Potency is 3.98 µM (active).
For `COC(=O)c1cc(OC)c2c(c1-c1c(CO)cc(OC)c3c1OCO3)OCO2`, the Potency entry in experiment [1] is “inactive”.
On to `O=c1cc(-c2ccc(O)c(O)c2)oc2c([C@@H]3O[C@H](CO)[C@@H](O)[C@H](O)[C@H]3O)c(O)cc(O)c12`, for which the Potency entry in [1] is “inactive”.
`C[C@@H]1O[C@@H](O[C@@H]2[C@@H](O)[C@H](OCCc3ccc(O)c(O)c3)O[C@H](CO)[C@H]2OC(=O)/C=C/c2ccc(O)c(O)c2)[C@H](O)[C@H](O)[C@H]1O`: the Potency entry in [1] was “inactive”.
As for `Cc1nc(N(C)C(=O)Cc2ccc(-c3ccccn3)cc2)sc1S(N)(=O)=O`, in [1], the Potency entry was “inactive”.
For the compound `Cc1ccc(N)cc1C(=O)N[C@H](C)c1cccc2ccccc12`, the Potency entry in experiment [1] was “inactive”.
In the case of `S=C(NCCc1ccccn1)Nc1ccc(Br)cn1`, the Potency entry in [1] was “inactive”.
The same measure, in the same setting: the entry for `CC(C)C1=C2[C@H]3CC[C@@H]4[C@@]5(C)CC[C@H](OC(=O)CC(C)(C)C(=O)O)C(C)(C)[C@@H]5CC[C@@]4(C)[C@]3(C)CC[C@@]2([C@@H](O)CN(CCN(C)C)Cc2ccc(Cl)cc2)CC1=O` is “inactive”; for `CC(=O)O[C@@]1(C)C[C@@H](O)[C@]2(O)C=CO[C@@H](OC3OC(CO)C(O)C(O)C3O)[C@@H]21` (stereo not given in full) it is “inactive”; for `O=S(=O)(Cl)c1ccc(-c2ccccc2)cc1` it is “inactive”.
Still for that read-out and setting: the entry for `C=C(C)[C@@H]1CC[C@]2(C(=O)O)CC[C@]3(C)[C@H](CC[C@@H]4[C@@]5(C)CC[C@H](OC(=O)CC(C)(C)C(=O)O)C(C)(C)[C@@H]5CC[C@]43C)[C@@H]12` is “inactive”; for `COc1cc(O)c(CC=C(C)C)c2c1C(=O)CC(c1ccc(O)cc1)O2` (stereo not given) it is “inactive”; for `COc1cc2c(c(OC)c1OC)-c1c(cc(OC)c(OC)c1OC)CC(C)C(C)C2` (stereo not given) it is “inactive”.
The same measure, in the same setting: the entry for `COc1ccc(C2C(C#N)=C(N)OC3=C2C(=O)CC(c2cccc4ccccc24)C3)cc1` (stereo not given) is “inactive”; for `NC1=N[C@@](c2cccc(-c3cncnc3)c2)(c2ccnc(C(F)F)c2)c2cccc(F)c21` it is “inactive”.
As to `Cc1nc2ccccc2c(-c2ccc3c(c2)CCCO3)c1C(OC(C)(C)C)C(=O)O` (stereo not given), the Potency result in [1] was “inactive”.
For the compound `C[C@H](NC(=O)[C@H](Cc1ccccc1)NC(=O)OCc1ccccc1)C(=O)CF`, in [1], the Potency entry is “inactive”.
Same read-out and setting: the entry for `COC(=O)c1cc(O)c(O)c(O)c1` is “inactive”; for `Cc1cn([C@H]2O[C@@H](CO)[C@H](O)[C@H]2F)c(=O)[nH]c1=O` it is “inactive”.
On the same count and under the same terms, the same measure for `CC(C)c1cnn2c(NCc3ccccc3-n3cccn3)nc(OC3CCCNC3)nc12` (stereo not given): “inactive”; for `OC[C@H]1O[C@@H](Oc2c(O)cc(O)cc2/C=C/c2ccc(O)cc2)[C@H](O)[C@@H](O)[C@@H]1O`: “inactive”.
`Cc1cccc2c3c(ccc12)C1=C(C(=O)C3=O)[C@@H](C)CO1`: the Potency result in experiment [1] is “inactive”.
On to `O=[N+]([O-])c1ccc(S(=O)(=O)N2CCN(c3ccnc4cc(Cl)ccc34)CC2)c([N+](=O)[O-])c1`, for which the Potency in [1] was 10 µM (active).
For `O=C1CC(=O)c2c(Cl)c(Cl)c(Cl)c(Cl)c21`, the Potency result in experiment [1] was “inactive”.
The same measure, in the same setting: the same measure for `CC(C)Nc1nc2cc(Cl)c(Cl)cc2n1[C@H]1O[C@@H](CO)[C@H](O)[C@@H]1O`: “inactive”; for `COc1cc(O)c2c(=O)cc(-c3ccc(O)cc3)oc2c1`: “inactive”; for `C=CC(=O)N1C/C(=C\c2ccc([N+](=O)[O-])cc2)C(=O)/C(=C/c2ccc([N+](=O)[O-])cc2)C1`: 1.41 µM (active).
With `O=C(O[C@@H]1Cc2c(O)cc(O)cc2O[C@@H]1c1cc(O)c(O)c(O)c1)c1cc(O)c(O)c(O)c1`, the Potency entry in [2] and in [13] was “inactive” in each case. Further, the activation in [3] was 4.83% (inactive); in experiment [10], -1.73% (inactive); in experiment [11], -3.33% (inactive). The compound was called inactive in experiment [4], in [5], in experiment [7] and in [15]. Also, the max response in [6] is -0.202%; in [8], -13.5%; in experiment [9] it was -1.14% (inactive); in experiment [12], -12.8% (inactive); in experiment [14] it was -1.38% (inactive).
`O=C(/C=C/c1ccc(O)c(O)c1)O[C@@H]1CC(O)(C(=O)O)C[C@@H](OC(=O)/C=C/c2ccc(O)c(O)c2)C1O` (stereo not given in full): the Potency result in experiment [16] and in [17] was “inactive” throughout.
As for `COc1cc(-c2oc3cc(O)cc(O)c3c(=O)c2O)ccc1O`, the Potency result in experiment [16] was “inactive”.
On to `Cn1c(=O)cc(N2CCC[C@@H](N)C2)n(Cc2ccccc2C#N)c1=O`, for which the Potency result in experiment [18] was “inactive”.
Consider `C[C@H]1[C@H](OC(=O)CCC(=O)O)O[C@@H]2O[C@@]3(C)CC[C@H]4[C@H](C)CC[C@@H]1[C@@]24OO3`, for which the Potency entry in [1] and in [19] was “inactive” throughout.
On to `CCCCCCCCCCCCCCCCOc1nc2ccc(C)cc2c(=O)o1`, for which the Potency entry in [1] and in experiment [19] was “inactive” each time.

For the origin of these results see PubChem BioAssay (NCATS).
